Compound activity: PubChem BioAssay, several laboratories
A selection: hits, their analogues and other compounds. The true share with any hit is near 2.3%.
697 NFkB inh: inhibitors of PMA/ionomycin-induced NF-kB reporter, 697 cells, primary screen, B-cell NF-kB inhibitor project, cell-based, luminescence, uHTS; 697 B-cell NF-kB luciferase reporter, 16 h; inhibition, % at 4 µM; hit rate 0.33% among 330,000; AID 435022, 2010; in the data active = inhibition above about 35%
Gli-Sufu block: Gli-Sufu pathway antagonists, primary screen, luciferase luminescence, Sufu-KO-LIGHT cells, uHTS; AID 588413, 2011; inhibition, % at 5 µM; hit rate 0.74% among 340,000; Sufu-KO-LIGHT fibroblasts, Gli luciferase reporter luminescence;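 active = inhibition above about 55%, limit read from the data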
Shn3 3UTR inh: reduction of Shn3 3'UTR firefly luciferase signal, primary screen, Schnurri-3 inhibitor project, cell-based, Clone20 osteoblasts, set 2. Clone20 osteoblast Shn3 3'UTR firefly luciferase, 24 h. inhibition, % at 12.5 µM. hit rate 0.52% among 360,000. AID 588674, 2011;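 active = mean inhibition of at least 75% with every replicate also reaching 75%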
TRPM1 prom inh: inhibitors of MITF-dependent TRPM1 promoter reporter, primary screen, cell-based, SK-MEL-5, single point, luciferase | SK-MEL-5 TRPM1 promoter luciferase, 24 h | inhibition, % at 12.5 µM | AID 488899, 2010 | hit rate 0.83% among 330,000;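 active = mean inhibition across replicates of 60% or more, whatever share of single replicates reaches that level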
EBV LMP1 NFkB: EBV LMP1-driven NF-kappaB luciferase reporter inhibitors, primary screen, cell-based, luminescence, single point; inhibition, % at 12.5 µM; AID 504558, 2011; LMP1-induced NF-kappaB luciferase reporter cells; hit rate 0.69% among 350,000; in the data active = inhibition above about 41%
Jurkat NFkB inh: inhibitors of induced NF-kB luciferase reporter, primary screen, TCR NF-kB activation inhibitor project, cell-based, luminescence, uHTS. AID 435003, 2010. hit rate 0.53% among 330,000. inhibition, % at 4 µM. Jurkat, PMA/ionomycin-induced NF-kB luciferase reporter; in the data active = inhibition above about 50%
Hits are given with their value; - = inactive; . = no result given.

SMILES | 697 NFkB inh | Gli-Sufu block | Shn3 3UTR inh | TRPM1 prom inh | EBV LMP1 NFkB | Jurkat NFkB inh
C[C@H]1[C@H](OC(=O)CCC(=O)NCc2ccc(C(=O)O)cc2)O[C@@H]2O[C@@]3(C)CC[C@H]4[C@H](C)CC[C@@H]1C24OO3 | - | 89 | - | - | - | -
NCCc1ccc(OCc2ccccc2)c(OCc2ccccc2)c1 | - | - | - | 98 | - | -
Cn1cccc1CN1CCN(C(=O)COc2ccccc2)CC1 | - | - | - | - | - | -
CCOC(=O)c1cccc(-[n+]2c(-c3ccccc3)cc(-c3ccccc3)cc2-c2ccccc2)c1 | - | - | - | 68 | - | -
O=C1NC(=O)C(=CCc2ccccc2)C(=O)N1 | . | - | - | - | - | .
CN1CCN(CC(=O)Nc2ccc([N+](=O)[O-])cc2C(=O)c2ccccc2)CC1 | - | - | - | - | - | -
CCCCCn1c(=O)c(C(=O)Nc2ccccn2)c(O)c2ccccc21 | - | - | - | - | - | -
CCC(=O)O[C@H]1CC[C@H]2[C@@H]3CCC4=CC(=O)CC[C@]4(C)[C@H]3CC[C@]12C | . | - | - | - | 87 | .
COC(=O)C1=C(c2ccc(F)cc2F)C[C@@H]2CC[C@H]1N2C(=O)N1CCC(O)(c2ccc(Cl)cc2)CC1 | - | - | - | - | - | -
O=C(N/N=C/c1c(O)n(C2CCCCC2)c(=S)[nH]c1=O)c1ccccc1 | - | - | - | - | - | -
COC(=O)C1=C(C(=O)OC)C2OC1c1cc3ccccc3cc12 | . | - | 95 | 112 | - | .
COc1cc(C2(C#N)CCN(C)CC2)cc(OC)c1OC | . | - | - | - | - | .
Cc1cccc(CN2CCN(Cc3ccc(Cl)cc3)CC2)c1 | - | - | - | - | 84 | -
C[C@@H]1NCCc2cc(O)c(O)cc21 | - | - | - | - | - | -
Cc1cccc(CN2CCN(c3ccc(Cl)cc3)CC2)c1 | - | - | - | - | - | -
O=C(c1cccc(Cl)c1)C1CCCN(Cc2cccc3cnccc23)C1 (centres undefined) | - | - | - | - | - | -
CC(=O)OCC12CC(OC(=O)CC(C)C)C(C)=CC1OC1C(O)C(OC(C)=O)C2(C)C12CO2 (centres undefined) | . | 90 | 93 | 87 | 88 | .
COc1cc2c(c(OC)c1OC)-c1ccc(O)cc1C(NC(C)=O)CC2 (centres undefined) | . | - | - | 61 | - | .
O=C(NC1CC1)C1CSC(c2cccnc2)=N1 (centres undefined) | - | - | - | - | - | -
C[C@]12CCC3C(CC[C@H]4C[C@H](O)CC[C@]34C)C1C[C@@H](CCCCl)[C@@H]2O (some centres undefined) | - | . | - | . | . | -
Cc1c2ccncc2c(C)c2c1[nH]c1ccccc12 | - | - | - | 89 | - | -
COc1ccc2c(c1)C1(C)CCN(C)CC(C1)C2O (centres undefined) | . | . | - | . | - | .
COc1ccc(NC(=O)CN(C)C(=O)CSC(c2ccccc2)c2ccccc2)cc1 | - | - | - | - | - | -
CNC(=O)Oc1ccc(C(=O)N2c3ccccc3NC(=O)C2C)cc1 (centres undefined) | - | - | - | - | - | -
O=C(Cc1cccs1)N1Cc2ccccc2-n2nncc2C1 | . | . | - | . | - | .
C[C@@H]1CN(C2CCC(C#N)(c3ccc(F)cc3)CC2)CC[C@]1(C(=O)O)c1ccccc1 (some centres undefined) | - | - | - | - | 79 | -
CC1=C(O)C(=O)C=C2C1=CC=C1C2(C)CCC2(C)C3CC(C)(C(=O)O)CCC3(C)CCC12C (centres undefined) | . | - | 95 | 94 | 88 | .
COc1cc(C2c3cc4c(cc3CC3COC(=O)C32)OCO4)cc(OC)c1O (centres undefined) | . | - | - | - | - | .
